L major viab = reduces viability of Leishmania major promastigotes. resazurin fluorescence viability. inhibition, % at 10 µM. 200,000 compounds, 9% hits; in the data active = inhibition above about 50%;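 note: promastigotes grown with compound for 44 hours at 28 °C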
m-calpain inh = inhibitors of pig calpain II | purified calpain II, fluorogenic peptide substrate, 30 min | inhibition, % at 16 µM | 220,000 compounds, 0.37% hits;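 active = inhibition above about 50%, limit read from the data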
WT yeast gro inh = growth inhibition of WT yeast, mitochondrial fusion screen; mitochondrial fusion phenotypic screen, WT strain; inhibition, % at 10 µM; 190,000 compounds, 2.1% hits; AID 1362; in the data active = inhibition above about 58%; tested in S. cerevisiae
ROMK mod = human ROMK K+ channel modulation, primary screen. P48048. Tet-inducible ROMK, thallium flux fluorescence; actives lie on both sides. B-score at 10 µM. 130,000 compounds, 2% hits. AID 1918;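 active = signal ratio slope over the read window, or its plate-corrected B-score, at least 3 SD from the plate mean, either direction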;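 note: B-score of the F/F0 ratio slope over 7 to 12 s after thallium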
Cl transport mod = modulators of human KCC2 chloride dependent transport | Q9H2X9 | KCC2 cells, thallium flux FluoZin-2 fluorescence | B-score of Tl+ flux slope (higher = more flux/activation; lower = inhibition) at 10 µM | 190,000 compounds, 2.2% hits;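 active = thallium flux slope and its plate-corrected score both differing from the plate sample mean at a set confidence after two filtering rounds, in either direction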;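 note: slope of fluorescence scaled to starting intensity during 10 to 20 s after thallium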
ROMK retest = confirmation of human ROMK potassium channel modulators; normalized thallium flux (F/F0 slope) at 10 µM; shares compounds with ROMK mod; 3,000 compounds, 54% hits; ROMK thallium flux, fluorescence ratio; active compounds read low;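 active = Flux at 10 µM at least 3 SD below or above vehicle control mean in one or both replicates; inconclusive = no clear call, values can overlap the other calls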
* marks the source's active call; other numbers are inactive results; i = inactive; ? = inconclusive; . = no result shown. Sampled rows, rich in hits. Any-hit rate of the full collection: about 12%.

SMILES	L major viab	m-calpain inh	WT yeast gro inh	ROMK mod	Cl transport mod	ROMK retest
O=[N+]([O-])c1cccc(-c2ccc(/C=N/NC(=S)NCc3ccco3)o2)c1	.	-9.5	.	0.405	1.29	.
COc1ccc(N(CC(=O)NCc2ccccc2)C(=O)CCC(=O)Nc2cc(C)ccn2)c(OC)c1	.	12.4	.	.	.	.
Cc1c(NC(=S)NC(=O)c2ccc(-c3ccc(Cl)cc3)o2)cccc1C(=O)O	-4.5	-40.1	-0.6	3.51*	-4.41	0.0889
CCCCn1c(=O)c(-[n+]2ccccc2)c([O-])c2ccccc21	-7.6	-24.1	-5.1	-0.212	-0.174	.
O=C(NCc1cccs1)c1ccc(Cl)c(S(=O)(=O)N2CCCC2)c1	5.7	12.3	-0.2	-0.642	-1.6	.
O=S(=O)([O-])CCC[n+]1c(SCCCS(=O)(=O)O)sc2ccc(Cl)cc21	16.6	-9.9	-16.9	-0.0209	0.171	.
CCOC(=O)c1c2ccc(OCC(=O)NN)cc2n2ccccc12	6.1	i	-15.3	-2.8*	-3.67	0.0549*
COc1ccccc1C1C([N+](=O)[O-])=CC([N+](=O)[O-])=CN1C (centres undefined)	8.9	5.5	-8.6	-4.95*	-4.93	0.0546*
Cc1c(C)n(Cc2ccccc2)c2ccc(C(=O)OCCN(C)C)cc12	100.2*	-8.1	37.5	-3.54*	0.882	0.0592*
O=C(c1cc2nc(C3CC3)cc(C(F)(F)F)n2n1)N1CCCC1	-6.2	-34.9	3.4	6.86*	-0.545	0.0785
Cc1ccnc(SCc2cc(=O)c(OC(=O)c3ccco3)co2)n1	-6.2	-8.1	1.9	-0.513	-0.772	.
O=C1/C(=C\c2ccc(O)c(O)c2)C(c2ccccc2)=NN1c1ccccc1	98.5*	-12.6	5.9	-3.9*	-0.624	?
CNC(=O)c1nnsc1S(=O)c1ccc(Cl)cc1 (centres undefined)	100.3*	1.9	58.9	-8.78*	0.615	0.049*
O=C(NCCc1c[nH]c2ccccc12)/C(=C/c1ccco1)NC(=O)c1ccco1	0.5	16.1	-5.4	2.32*	-0.393	0.088
Cc1cc(/C=N/n2cnnc2)c(C)n1-c1cc(Cl)ccc1Cl	28.0	-23.3	41.2	.	-0.858	?
COCCN=c1scc(-c2ccco2)n1/N=C/c1ccc(O)c(O)c1O	4.3	-35.2	-5.1	3.23*	-0.0781	0.0789
O=C(CN(CCc1ccccc1)S(=O)(=O)c1ccc(Br)cc1)N/N=C/c1ccc2c(c1)OCO2	-3.6	8.8	2.0	0.27	-0.351	.
CCOc1cc(C)c(Cl)cc1S(=O)(=O)NC1CC(C)(C)NC(C)(C)C1	46.4	1.1	-22.4	-3.66*	-0.141	0.0645*
CCOCCCNS(=O)(=O)c1ccc(NC(=O)C2CC(=O)N(c3ccc(C)cc3)C2)cc1 (centres undefined)	-2.9	-7.5	2.6	-0.0394	-0.72	.
Oc1cc(-n2cccn2)c(O)cc1-n1cccn1	.	-23.4	.	.	-0.514	.
Cc1cc(C)nc(SCC(=O)c2cc3ccccc3oc2=O)n1	-5.6	21.0	-3.0	-4.05*	-0.26	0.0596*
CCCn1c(N)c(C(=O)NS(=O)(=O)c2ccc(C)cc2)c(=O)n(C)c1=O	8.2	-14.4	0.0	-0.614	0.391	.
CC1CCC(C(C)C)C(OC(=O)C[n+]2cc(-c3ccc(Cl)cc3)n3c2CCCCC3)C1 (centres undefined)	100.5*	-2.6	21.8	-9.81*	0.101	0.0495*
N=c1n(CCN2CCCCC2)c2ccccc2n1CC(O)c1ccc(Cl)c(Cl)c1 (centres undefined)	100.4*	26.7	-11.0	-4.54*	-0.15	0.0461*
Cc1cc(Cl)c(S(=O)(=O)N2CCN(c3ccc(F)cc3)CC2)cc1OCC(=O)NC1CCCCC1	-5.4	33.9	38.7	-4.3*	-0.743	0.0625*
SMILES	L major viab	m-calpain inh	WT yeast gro inh	ROMK mod	Cl transport mod	ROMK retest
CC(C)(C)NCC(O)COc1ccccc1C(=O)CCc1ccccc1 (centres undefined)	24.9	23.6	0.4	-3.93*	-0.661	0.0502*
Cc1csc(-c2cnn(-c3ccccc3)c2NC(=O)c2cccc(C(F)(F)F)c2)n1	26.7	-46.2	-0.7	-0.105	0.747	.
Cc1sc2nc(CN3CCCC3)nc(N3CCN(S(=O)(=O)c4cccs4)CC3)c2c1C	56.0*	-77.1	.	-2.52*	.	0.0553*
COc1ccccc1C(=O)NCCCNc1ccc([N+](=O)[O-])cc1	0.3	8.7	-7.8	-0.000814	0.969	.
O=c1[nH]c(SCc2cccc(Cl)c2)nc2c1CCCC2	-9.8	18.8	18.6	.	.	.
CS(=O)(=O)N1CCc2cc(-c3csc(NC(=O)Cc4cccs4)n3)ccc21	39.8	-121.0	16.4	.	-0.00941	0.0675*
CN1CCc2c(n(CC(O)CNCc3ccccc3)c3ccccc23)C1=O (centres undefined)	21.9	21.7	1.1	-1.75	-0.358	.
COc1ccc(C(=O)/C(C#N)=N/Nc2ccccc2[N+](=O)[O-])cc1	5.0	-3.7	-0.9	3.82*	-0.307	0.0743
Cc1ccccc1OCCc1c(C)[nH]c(=S)[nH]c1=O	-8.5	27.3	-42.2	1.72*	0.207	0.0853
